Assay outcomes from PubChem.
A549 tox = A549 cytotoxicity, counter-screen for Nrf2 inhibitors; actives 0.16% (n = 390,000); AID 504648; Potency, µM (highest dose often 46 µM), for inactives: top-dose activity change, negative = cytotoxicity, actives largely listed as inhibitors; A549 ARE-Fluc cells, CellTiter-Fluor viability, 18-24 h; also: potency is read from the fitted curve at half-maximal effect; % is scaled to controls: 0 for no effect and ±100 for the full control effect
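Cytotoxicity counterscreen: CellTiter-Fluor fluorescence was measured in A549 ARE_Fluc cells after 18-24 h of compound exposure in a concentration series. The subsequent BugLite luminescent read reports ARE-luciferase activity.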
Nrf2 block = inhibitors of Nrf2 signaling; actives 2.1% (n = 360,000); AID 504444; Potency, µM (titrated, usually from 46 µM), without a hit: at the highest dose activity change, negative = inhibition, hits mostly inhibitors; A549 ARE-Fluc reporter, luciferase luminescence, 18-24 h; also: potency is read from the fitted curve at half-maximal effect; % is scaled to controls: 0 for no effect and ±100 for the full control effect; nearly all actives have a fitted effect of over 60% in size
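Nrf2 activity is the BugLite luminescence, read 15 min after reagent at room temperature, following CellTiter-Fluor cytotoxicity readout (30 min, 37C). Compound titrations were applied for 18-24 h to 5000 A549 ARE_Fluc cells/well in 5% FBS OPTI-MEM.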
IL-2 act = IL-2 activation. IL-2 activation reporter assay, cell-based qHTS; stimulated with anti-CD3/CD4/CD28 beads; in transgenic mouse T cells. activation, % (series mostly up to about 46 µM). actives 0.065% (n = 360,000). AID 652025; in the data active = activation above about 50%; inconclusive = mostly about 30% to 49%; also: 0% is about no effect
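Using fluorescent plate cytometry, EGFP and DsRed are detected in transgenic mouse T cells stimulated 18 h at 37 degrees C with antibody-coated beads after 60 min compound pretreatment.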
BRCA1 expr up = activators of BRCA1 expression; MCF7-BRCA1-FFLuc reporter, luminescence, 48 h; response scale: scaled: vehicle 0%, 10 µM genistein 100%; Potency, µM (doses to about 46.1 µM), without a hit: at the top dose activation, most hits filed as activators; actives 1.1% (n = 380,000); AID 624202; also: potency is read from the fitted curve at half-maximal effect; nearly all actives have a fitted effect of over 80% in size
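Luminescence from a BRCA1-driven firefly luciferase in MCF7 cells was read after 48 h compound exposure at 37 C. Data normalized against DMSO and a 10microM genistein activation control, then curve-fitted across the titration.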
Nrf2 activator = activates Nrf2 signaling; AREc32 ARE-luciferase reporter (MCF7-derived line), luminescence, 24 h; Potency, µM (highest dose often 46.1 µM), for inactives: top-dose activation, actives largely listed as activators; actives 0.31% (n = 410,000); also: potency is read from the fitted curve at half-maximal effect; % of control where 0% means no effect; nearly all actives have a fitted effect of over 65% in size
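Luciferase luminescence (Steady-Glo, 30 min at room temperature) served as the read-out of ARE activation in AREc32 cells treated with compounds for 24 hr at 37 deg C.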
p53 reactivator = re-activators of mutant p53; H1299 p53-A138V BP100-luciferase reporter, luminescence, 24 h; Potency, µM (top dose mostly 92.2 µM), inactives show at the top dose activity change, positive = activation, usual class: activators; actives 0.063% (n = 320,000); AID 504706; also: potency is read from the fitted curve at half-maximal effect; % of control where 0% means no effect; nearly all actives have a fitted effect of over 45% in size
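H1299 (p53-null), stable ts p53-A138V + BP100-Luc; 1000 cells/well, Opti-MEM/10% FBS; cpd 4 pt, 1:5; 24 h, 37 deg C, 5% CO2; detection reagent 10 min RT; luminescence.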
* marks the source's active call; other numbers are inactive results; ? = inconclusive; . = not tested or not shown. This is a sample that favours compounds with a hit; in the whole collection about 3.2% have one here. Unless noted, calls follow the shape of the dose curve; as a rule, active = well fitted curve in the direction sought with a large enough effect; inconclusive = small, poorly fitted or top-dose-only effect, or another doubt; inactive = no such curve, though single readings can be large; an effect the other way counts as inactive or inconclusive.

SMILES | A549 tox | Nrf2 block | IL-2 act | BRCA1 expr up | Nrf2 activator | p53 reactivator
COc1cccc(C(=O)Nc2cccc(OCc3cc(=O)n4cc(C)ccc4n3)c2)c1 | -1.6% | . | . | . | -0.8% | .
Cc1c(P(=S)(c2ccccc2)c2ccccc2)c2ccccc2n1C(=O)NCc1ccccc1 | -2.0% | -14.4% | . | . | . | .
Cc1ccc(NC(=O)C2CCCN(c3ncnc4onc(C)c34)C2)cc1Cl (stereo unspecified) | ? | 13µM* | . | . | 2.3% | .
CCOC(=O)c1c(C)oc2nc(C)nc(Nc3cc(C)cc(C)c3)c12 | 3.2% | 10.0% | . | . | -1.3% | .
Cc1nc(NCc2ccco2)c2c3c(sc2n1)CCC3 | -3.6% | . | -3.5 | -17.1% | 28.2% | -4.1%
CC(C)(C)NC(=O)C(c1ccncc1)N(CC1CCCO1)C(=O)Cn1nnc(-c2ccc(F)cc2)n1 (stereo unspecified) | 1.3% | -0.6% | 1.2 | -20.4% | -0.6% | -2.8%
COC(=O)c1ccc(CSc2nnc(C)s2)cc1 | -2.8% | ? | -3.1 | 90.4% | 0.6% | 10.1%
CC(=O)n1nc(-c2ccc(C)cc2)nc1NCc1ccco1 | 10.3% | ? | 0.3 | 5.01µM* | 4.9% | 14.4%
Cc1cccc(N2CCN(C(=O)Cn3nc(Cc4cccnc4)c4ccccc4c3=O)CC2)c1C | -9.0% | 16.4µM* | . | . | -1.4% | .
O=c1cc(-c2ccc(O)cc2)oc2cc(O)cc(O)c12 | ? | ? | -0.7 | 22.4µM* | -1.3% | .
O=c1[nH]c(/C(Cl)=C/c2cc(Cl)ccc2O)nc2cc(Cl)ccc12 | -9.0% | -12.7% | 0.0 | -62.4% | 8.91µM* | -4.4%
O=C(/C=C/c1ccccc1)N1CCN(S(=O)(=O)c2ccc(F)cc2)CC1 | -2.4% | 6.1% | -1.7 | -23.6% | -0.1% | -0.5%
COc1cccc2c(=O)c3ccccc3oc12 | -0.3% | 9.2% | -0.2 | ? | 4.2% | 7.8%
COc1ccc(CCNc2oc(-c3ccc(OC)c(OC)c3)nc2C#N)cc1 | -8.8% | 23.1µM* | -1.7 | -28.2% | 0.8% | -11.6%
CC1=C/C(=C(\c2cc(C)c(O)c(Br)c2)c2ccccc2S(=O)(=O)O)C=C(Br)C1=O | 16.4µM* | ? | 1.1 | -86.5% | -2.5% | -43.9%
O=S(=O)(c1ccccc1Cl)N1CCCC(c2nc(-c3cccnc3)no2)C1 (stereo unspecified) | 4.3% | 25.9µM* | -0.6 | 0.8% | 2.2% | 0.9%
CC1CC(C)CN(C(=O)COC(=O)/C=C/c2ccco2)C1 (stereo unspecified) | 18.1% | 0.1% | -1.5 | 15.5% | 14.1µM* | 6.1%
O=C(/C=C/c1cccc([N+](=O)[O-])c1)c1cccs1 | 2.3% | ? | -2.0 | -45.7% | 15.8µM* | -13.6%
O=C(Nc1ncnc2sc3c(c12)CCC3)c1ccco1 | -4.3% | -2.0% | -0.8 | -71.5% | 0.794µM* | -12.9%
Cn1cc(S(=O)(=O)N2CCCCCC2)cc1C(=O)Nc1ccccc1F | 1.7% | . | . | -1.5% | -0.2% | .
COc1cc(NC(=O)c2sc3nc4n(c(=O)c3c2C)CCCCC4)cc(OC)c1OC | 0.9% | 10.5% | . | . | 6.9% | .
Cc1cccc(-c2nn3c(=O)cc(CN4CCN(C(=O)c5ccccc5Br)CC4)nc3s2)c1 | -7.8% | . | . | 0.0% | 7.1% | .
CCOc1c(Cl)cc(CNc2ccc3[nH]c(=O)[nH]c3c2)cc1OC | -17.2% | ? | . | . | 14.0% | .
O=C(C1=C[C@@H](c2ccc(Br)cc2)C[C@@H](OCc2ccc(CO)cc2)O1)N1CCN(Cc2ccccc2)CC1 | ? | 20.6µM* | -3.1 | -24.3% | -3.4% | 1.9%
CC(=O)c1cccc(NS(=O)(=O)c2cc3c(cc2C)n(C)c(=O)c(=O)n3C)c1 | -0.6% | 28.5% | . | . | -1.1% | .
CCCn1nnc(NCc2ccc(OCc3cccs3)c(OC)c2)n1 | . | 8.2µM* | -1.6 | -38.4% | -0.4% | -6.8%
O=c1c2ccccc2nc(SCc2nnc(-c3ccccc3Br)o2)n1-c1ccccc1 | -22.6% | 10.3µM* | 0.1 | -27.3% | -0.6% | 13.9%
